# Compound activity: PubChem BioAssay, National Center for Advancing Translational Sciences (NCATS)
# p53 reactivator: qHTS assay for re-activators of p53 using a Luc reporter; H1299 p53-A138V BP100-luciferase reporter, luminescence, 24 h; actives 0.063% (n = 320,000); Potency, µM (doses to about 92.2 µM), for the others: at the highest dose activity change, positive = activation, hits mostly activators; note: % of control where 0% means no effect; nearly all actives have a fitted effect of over 45% in size
#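 H1299 (p53-null), stable ts p53-A138V + BP100-Luc; 1000 cells/well, Opti-MEM/10% FBS; cpd 4 pt, 1:5; 24 h, 37 deg C, 5% CO2; detection reagent 10 min RT; luminescence.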
# NPC1 prom act: qHTS Assay for NPC1 Promoter Activators; Huh7 NPC1 promoter luciferase reporter, 24 h; Potency, µM (top dose mostly 9.22 µM), without a hit: top-dose activation, most hits filed as activators; actives 2.4% (n = 320,000); note: % of control where 0% means no effect; nearly all actives have a fitted effect of over 60% in size
#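 Cells: Huh7 expressing luciferase under the NPC1 promoter, 1500/well. Seeded 2 h, compound added, incubated 24 h at 37 °C. Luciferase reagent, 10 min ambient, then luminescence.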
# Rab9 promoter act: qHTS Assay for Rab9 Promoter Activators. AID 485297, 2010. actives 2.8% (n = 320,000). Huh7 Rab9 promoter-luciferase reporter, luminescence, 24 h. Potency, µM (highest dose often 9.22 µM), for inactives: at the highest dose activation, negative = inhibition, hits mostly activators; note: % of control where 0% means no effect; nearly all actives have a fitted effect of over 60% in size
#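 Using Huh7 cells stably transfected with Rab9 promoter–luciferase, compounds were incubated 24 h at 37 °C, 5% CO2; luciferase luminescence was read 10 min after reagent addition.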
# ELG1 genotox: qHTS screen for small molecules that induce genotoxicity in human embryonic kidney (HEK293T) cells expressing luciferase-tagged ELG1. AID 504466, 2011. HEK293T ELG1-luciferase reporter, luminescence, 16 h. Potency, µM (series often up to 46 µM), inactives show at the top dose activity change, positive = activation, most hits filed as activators. actives 1.3% (n = 330,000); note: % of control where 0% means no effect; nearly all actives have a fitted effect of over 60% in size
#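 HEK293T cells expressing luciferase-tagged ELG1 were treated with compound or DMSO for 16 hr at 37°C. Luciferase activity was then read after 30 min with ONE-Glo at room temperature; rising signal flags genetic stress.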
# FLuc modulator: qHTS profiling assay for firefly luciferase inhibitor/activator using purifed enzyme and Km concentrations of substrates (counterscreen for miR-21 project); Potency, µM (highest dose often 57.5 µM), without a hit: at the top dose activity change, negative = inhibition, hits mostly inhibitors; actives 6.9% (n = 360,000); purified FLuc, Km substrates, luminescence inhibition;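 note: plate controls were vehicle for no effect and reference inhibitor for full effect; nearly all actives have a fitted effect of over 55% in size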
# Target sequence (P08659 whole entry, looked up): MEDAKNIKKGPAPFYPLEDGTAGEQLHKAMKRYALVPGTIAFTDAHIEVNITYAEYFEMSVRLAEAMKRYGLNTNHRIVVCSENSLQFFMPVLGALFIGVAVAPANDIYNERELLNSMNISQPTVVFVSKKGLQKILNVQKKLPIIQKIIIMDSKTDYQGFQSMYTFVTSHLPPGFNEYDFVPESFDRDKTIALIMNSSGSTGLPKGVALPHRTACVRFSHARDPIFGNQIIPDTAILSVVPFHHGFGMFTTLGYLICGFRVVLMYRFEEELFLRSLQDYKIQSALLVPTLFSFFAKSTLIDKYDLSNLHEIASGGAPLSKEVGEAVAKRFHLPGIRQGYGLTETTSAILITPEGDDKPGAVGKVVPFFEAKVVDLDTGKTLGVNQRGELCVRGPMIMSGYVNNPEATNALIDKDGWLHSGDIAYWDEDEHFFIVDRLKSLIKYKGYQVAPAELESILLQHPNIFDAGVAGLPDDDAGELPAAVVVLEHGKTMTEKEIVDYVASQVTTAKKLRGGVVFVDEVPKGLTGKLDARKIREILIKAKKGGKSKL
#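 Purified P. pyralis luciferase (10nM final) with 10uM D-luciferin and 10uM ATP (Km levels) in 50mM Tris acetate pH 7.5, 10mM Mg acetate, 0.01% Tween-20, 0.05% BSA; qHTS 6-point titration, ~60 µM downward; luminescence read.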
# SMN2 splice enh: qHTS Assay for Enhancers of SMN2 Splice Variant Expression; HEK293 SMN2-luciferase splicing reporter, luminescence, 30-36 h; Potency, µM (doses to about 46.1 µM), for the others: at the highest dose activity change, positive = activation, usual class: activators; actives 2.8% (n = 210,000); AID 1458, 2008; note: % of control where 0% means no effect; nearly all actives have a fitted effect of over 55% in size
#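 HEK293 cells carry an SMN2 minigene-luciferase reporter in which exon 7 inclusion puts luciferase in frame. Cells were seeded at 2000 cells/well, attached for 10-12 hours, then exposed to compounds for 30-36 hours at 37C before ONE-Glo luminescence.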
# * hit, by the source's call; ? = inconclusive; / = not tested or not shown; [ ] = remark or other dose. Hits are enriched below; roughly 7.3% of the tested compounds scored in any of these assays. Calls come from the whole dose curve; as a rule, active = well fitted curve in the direction sought with a large enough effect; inconclusive = small, poorly fitted or top-dose-only effect, or another doubt; inactive = no such curve, though single readings can be large; an effect the other way counts as inactive or inconclusive. Potency is the fitted concentration of half-maximal effect.
SMILES,p53 reactivator,NPC1 prom act,Rab9 promoter act,ELG1 genotox,FLuc modulator,SMN2 splice enh
CC(=O)Nc1ccc2nc(-c3cccs3)[nH]c2c1,?,?,2.51µM*,?,12µM*,?
COc1ccc(C(=O)COC(=O)CCC(=O)Nc2ccc(C(C)=O)cc2)cc1,?,26.7%,26.5%,?,?,/
COc1cc2c(cc1OC)C(C(=O)c1ccc(OC)c(OC)c1O)=NCC2,/,/,/,/,/,0.1%
CCN(CC)S(=O)(=O)c1ccc2oc(Nc3ccc(OC)cc3OC)nc2c1,5.2%,0.4%,0.9%,-12.8%,-7.9%,/
CC(c1nccs1)N(C)C(=O)CCc1nnc(-c2ccc(-c3ccccc3)cc2)o1 (configuration not stated),-6.9%,13.5%,17.7%,-3.8%,12µM*,/
COc1cc(C)c(NC(=O)c2cccc(S(=O)(=O)N3CCCC3)c2)cc1OC,-9.2%,/,/,2.3%,/,/
Cc1cc(C(=O)COC(=O)c2ccc[nH]c2=O)c(C)n1-c1ccc(F)cc1,?,0.562µM*,0.355µM*,?,3.38µM*,5.01µM*
Cc1cc(Cl)ccc1Nc1sc(C(=O)c2cc3cc(Cl)ccc3o2)c(N)c1C#N,/,/,/,/,/,-40.3%[9.22 µM]
NCCc1nc(-c2nc(C(=O)O)cs2)cs1,/,/,/,/,/,-6.6%[9.22 µM]
COC(=O)c1cc(C(=O)c2ccc(C(C)(C)C)cc2)c[nH]1,4.8%,12.5%,28.0%,?,19µM*,15.2%
CCCN1CCN(CCCNC(=O)Cn2c(-c3cccs3)cc3cc(Cl)ccc32)CC1,/,/,/,/,-0.5%,/
O=C(Nc1ccc(O)cc1)c1cc2ccccc2c(=O)s1,-0.6%,3.98µM*,?,2.7%,?,/
CCn1c(=O)n(CC)c2cc(N3CCCCC3)c(NC(=O)Nc3ccccc3Cl)cc21,/,/,/,/,0.0%,/
Cc1ccc(OCCCn2c(=O)sc3ccccc32)cc1,-2.8%,15.8%,14.7%,2.3%,16.9µM*,-1.3%
CCOC(=O)c1cn2nc(Oc3ccc(C)cc3)ccc2n1,?,10.2%,?,?,?,/
COc1ccc(OCC(=O)Nc2cccc3cccnc23)cc1,-3.9%,-7.3%,-8.1%,0.4%,?,-20.4%
O=[N+]([O-])c1cc(N=Nc2ccc3ccccc3c2)ccc1O,/,2.24µM*,2µM*,?,3.38µM*,/
CCCCn1c(C2CC(=O)N(c3ccc(OCC)cc3)C2)nc2ccccc21 (configuration not stated),/,/,/,/,-2.3%,5.7%
COc1ccc(-c2nc(C3CCCCC3)no2)cc1OC,21.6%,?,2µM*,?,15.1µM*,22.7%
O=C(CCn1ccnc1)Nc1ccc2ccccc2c1,-2.9%,0.7%,-1.6%,4.3%,-6.1%,2.5%
CCOc1ncccc1C(=O)OCC(=O)Nc1cccc(C(C)=O)c1,4.6%,4.8%,-7.0%,2.0%,-3.8%,-3.8%
Cc1ccc(-c2cc(C(=O)N3CCOCC3)c3ccccc3n2)o1,22.4%,/,/,7.9%,/,/
COc1ccc(NC(=O)Nc2ccc(N(C)C)cc2)cc1,17.3%,2.51µM*,2.24µM*,?,3.01µM*,12.6µM*
Cc1ccc2c(Cl)c(C(=O)N/N=C/c3cccn3C)sc2c1,?,15.5%,?,?,?,12.6µM*
Cc1ccc(NC(=O)/C(C#N)=C/c2cccs2)c(C)c1,22.7%,2µM*,3.55µM*,?,-15.3%,12.6µM*
SMILES,p53 reactivator,NPC1 prom act,Rab9 promoter act,ELG1 genotox,FLuc modulator,SMN2 splice enh
O=C(Nc1ccccc1)N1CCCC2(CCNCC2)C1,/,/,/,/,/,2.5%
CCS(=O)(=O)c1ccc2oc(Nc3ccccc3C)nc2c1,?,3.55µM*,3.55µM*,?,13.5µM*,?
CC(C)C[C@@H](CC(=O)N[C@@H](CCC(=O)O)CC(=O)O)NC(=O)[C@@H]1CNCC[C@H]1NC(=O)C[C@H](CCCN)NC(=O)C[C@H](CO)NC(=O)[C@@H]1CNCC[C@H]1N,/,/,/,/,/,1.4%
Cc1ccc(N(CC(=O)Nc2ccc3c(c2)OCCO3)S(C)(=O)=O)cc1,5.2%,?,?,13.2%,19µM*,/
Cc1nc(Nc2ccc(S(N)(=O)=O)cc2)sc1-c1ccccc1,5.0%,27.7%,17.0%,16.6%,21.3µM*,/
O=C(/C=C/c1ccc2c(c1)OCO2)Nc1nc(-c2ccccc2)cs1,8.4%,-3.6%,-2.4%,-5.5%,3.01µM*,-61.7%
COc1ccc(NC(=O)c2ccccc2NC(=O)NC2CCCCC2)cc1,-0.6%,20.6%,18.1%,3.7%,5.36µM*,20.2%
C=CCn1c(-c2cc3c(s2)CCC(CC)C3)n[nH]c1=S (configuration not stated),?,10.5%,28.3%,0.0%,30.1µM*,26.0%
CN1c2ccc(Cl)cc2-c2nc(SCC(=O)NCc3ccccc3)ncc2S1(=O)=O,/,/,/,/,0.8%,/
c1ccc(Cn2nc(-c3ccccc3)nc2-c2ccccc2)cc1,?,13.3%,17.5%,?,21.3µM*,24.9%
CN(C)/C=N/c1ncc(C(=O)c2ccc(Cl)cc2)s1,12.9%,28.0%,6.0%,16.4µM*,?,10.1%
O=C(Nc1ccc(Cl)cc1)Nc1cccc(C(=O)O)c1,-11.1%,0.0891µM*,0.251µM*,-8.9%,0.0675µM*,/
Cc1cc(C)cc(NC(=O)c2sc3nc[nH]c(=O)c3c2C)c1,/,/,/,/,6.0%,/
COc1cccc(Nc2nc(CC(C)=O)ns2)c1,12.8%,?,26.5%,?,?,17.0%
CC(C)Sc1nnc(NC(=O)C2CC2)s1,?,18.9%,23.8%,?,-19.9%,?
CCOC(=O)CSc1nc2ccsc2c(=O)[nH]1,1.8%,0.8%,1.6%,2.5%,-11.1%,/
O=C(Nc1ccccc1)OCc1cncs1,16.2%,5.6%,20.4%,8.0%,-10.7%,9.1%
CC(=O)Nc1ccc(S(=O)(=O)N/N=C/c2cccnc2)cc1,?,1.7%,-1.9%,-2.0%,2.7%,/
COC(=O)c1ccc(NC(=O)CN2C(=O)c3ccccc3S2(=O)=O)cc1,-1.4%,0.7%,-0.3%,-0.3%,-1.5%,/
CC(C)C[C@@H](CC(=O)N[C@@H](CCC(=O)O)CC(=O)O)NC(=O)[C@@H]1CCCC[C@H]1NC(=O)C[C@H](CCCN)NC(=O)C[C@H](CO)NC(=O)[C@@H]1CCCC[C@H]1N,/,/,/,/,/,3.9%
CCOc1cc(/C=N/NC(=O)c2cc(C)n(-c3ccc(F)cc3)c2C)ccc1O,5.1%,-4.8%,-3.7%,-2.5%,?,/
CCCc1ccc(C(=O)CCC(=O)O)cc1,?,7.6%,4.9%,19.1%,23.9µM*,-5.9%
